The record followed here is PubChem BioAssay AID1049 (The Scripps Research Institute Molecular Screening Center, 2008).

Among all 200,000 compounds or so, about 780 (0.39%) were called active. The entries come from a sample that favours actives as a whole. A number with no mark means an inactive call. No stated cut-off is given here; in the data, active means TR-FRET ratio above about 2000; inactive means the rest.

This assay is described as follows: TR-FRET signal artefacts, primary screen, artefact control for PPARgamma SRC-2 agonist project, biochemical (AID 1049). Conditions: TR-FRET artefact counter-screen; at 8 µM; stronger effect = higher value. (In general: Time-resolved FRET reads energy transfer from a long-lived donor to a nearby acceptor.)
As for `CN(C)/C=C(/C(=O)c1ccccc1)S(=O)(=O)c1ccc(Cl)cc1`, the TR-FRET ratio is 1390.

Regarding `Cc1cccc(-c2ncc(CN3CCC(CO)(CCCc4ccccc4)CC3)cn2)c1`, the TR-FRET ratio was 1690.

As for `Cc1cc(C)c2c(NC(=O)C3CC3)nn(C)c2n1`, the TR-FRET ratio is 1370.

As to `CCOC(=O)c1ccc(NC(=O)c2cc(=O)[nH]c3ccccc23)cc1`, the TR-FRET ratio is 1510.

On to `CNC(=S)N1N=C(c2ccccc2)CC1c1ccc(Br)cc1` (configuration not stated), for which the TR-FRET ratio was 1990 (active).

On to `CCOC(=O)c1cc2sccc2n1Cc1ccc(C#N)cc1`, for which the TR-FRET ratio is 1400.

On to `CN(CC(=O)N1CCN(c2ccccc2)CC1)S(=O)(=O)c1cccs1`, for which the TR-FRET ratio is 1460.

As for `CC1(C)CC(=O)C/C(=N\NC(=O)c2cccs2)C1`, the TR-FRET ratio was 1760.

In the case of `O=C(CSCc1ccccc1)N1CCc2ccccc21`, the TR-FRET ratio is 1410.

Consider `OCC1(CCc2ccccc2)CCN(Cc2ccc3nsnc3c2)CC1`, for which the TR-FRET ratio is 2040 (active).

As to `COc1cccc(-c2ccc(SCC(=O)N3CCN(c4ccccc4)CC3)nn2)c1`, the TR-FRET ratio is 1690.

Regarding `CCN(CC)CCCNC(=O)CCc1ccccc1`, the TR-FRET ratio is 1550.

For the compound `CN(C)S(=O)(=O)c1cccc(NC(=O)COC(=O)/C=C/c2cccs2)c1`, the TR-FRET ratio is 1590.

On to `Cn1c(-c2sccc2OCc2cccc(C(F)(F)F)c2)n[nH]c1=S`, for which the TR-FRET ratio is 1690.

With `CCN(C(=O)COc1cccnc1[N+](=O)[O-])C1CCS(=O)(=O)C1` (configuration not stated), the TR-FRET ratio was 1550.

For `CCOC(=O)c1c(NC(=O)CNC2CCCc3ccccc32)sc(C(N)=O)c1C` (configuration not stated), the TR-FRET ratio was 2030 (active).

Regarding `O=C(Nc1c2c(nc3ccccc13)CCCC2)c1ccccc1Br`, the TR-FRET ratio is 1590.

Regarding `O=C(O)/C=C/c1ccc(OCCCF)cc1`, the TR-FRET ratio was 1530.

Regarding `Cc1cc(N2C(=O)C(=O)/C(=C(/O)c3ccc(Cl)cc3)C2c2cccc(Br)c2)no1` (configuration not stated), the TR-FRET ratio is 1980 (active).

`Brc1ccc(C2CC(c3ccccc3)=Nc3ccccc3N2)cc1` (configuration not stated): the TR-FRET ratio is 1550.

As for `C/C=N/NC(=O)CCCC(=O)N/N=C/C`, the TR-FRET ratio was 1590.

As for `CCC(C)(C)NC(=O)/C=C/c1cc(OC)c(OC)c(S(=O)(=O)N2CCc3ccccc32)c1`, the TR-FRET ratio is 1580.

In the case of `Cc1nc(-c2ccccc2)sc1-c1nc(-c2ccccc2)ncc1S(=O)(=O)c1ccccc1`, the TR-FRET ratio was 1980 (active).

For the compound `O=C(COC(=O)/C=C/c1cccc(Cl)c1)NCCc1ccccc1`, the TR-FRET ratio is 1440.

As for `O=C(/C=C/c1ccccc1[N+](=O)[O-])OC1CCCCC1=O` (configuration not stated), the TR-FRET ratio is 1570.

With `O=C(CSc1nnc(SCc2ccc(Cl)cc2)s1)N/N=C/c1ccccc1Cl`, the TR-FRET ratio was 1600.

Regarding `COc1ccc(CN2CCCC(CNC(=O)c3ccc(F)cc3)C2)cc1OC` (configuration not stated), the TR-FRET ratio is 1400.
